Structures are written as SMILES. In all, about 300,000 compounds went through this assay and about 37,000 (12%) were called active. The sample as a whole holds a higher share of actives than the screen did. A number with no mark means an inactive call. No stated cut-off is given here; in the data, active means max response mostly above about 13% (no sharp cut-off); inactive means mostly below about 14%.

The nature of this assay: Cycloheximide Counterscreen for Small Molecule Inhibitors of Shiga Toxin. Further: read at 38.3 µM for the half of the compounds with a filed dose; 0% is about no effect. Conditions: cell reporter, cycloheximide protein synthesis inhibition counterscreen; stronger effect = higher value. A general note: Counterscreens check selectivity or assay interference.
With `S=C(NCCc1ccccc1)NCc1ccccc1Cl`, the max response was 2.05%.

Consider `O=S(=O)(c1ccc(Br)cc1)N1CCC(c2nc3ccccc3[nH]2)CC1`, for which the max response is -3.07%.

Turning to `CN1CCN(S(=O)(=O)c2ccc(NC(=O)c3ccco3)cc2)CC1`, the max response is 12%.

Turning to `CC1CCCCC1NC(=O)c1cn(C)c2ccc(S(=O)(=O)N3CCOCC3)cc2c1=O` (stereo not drawn), the max response is 1.03%.

In the case of `O=C(CC1SCCNC1=O)Nc1ccc(Cl)cc1` (stereo not drawn), the max response is 21.9% (active).

On to `O=S(=O)(c1ccc(F)cc1)n1ccc(-c2cnc(-c3ccccc3)s2)n1`, for which the max response is 1.13%.

Turning to `COCCn1c(N)c(NCc2ccccc2)c(=O)[nH]c1=O`, the max response is -1.16%.

Consider `CCn1nc(C)cc1C(=O)N1CCCC(C(=O)c2cccc(OC)c2)C1` (stereo not drawn), for which the max response is 2.78%.

For the compound `COc1ccc(-c2cc(C(=O)N3CCN(Cc4ccc5c(c4)OCO5)CC3)on2)cc1OC`, the max response was -9.89%.

As for `O=c1[nH]c(CN2CCOCC2)nc2scc(-c3ccccc3)c12`, the max response was 9.91%.

Regarding `O=C(Nc1cc(C(F)(F)F)ccc1Cl)c1cc(C2CC2)on1`, the max response is -4.3%.

Regarding `O=Cc1cn(-c2ccccc2)nc1-c1ccccn1`, the max response is 3.16%.

Regarding `COCCNC(=O)c1ccccc1-c1nc(-c2ccccc2Cl)no1`, the max response is 28.8%.

Turning to `Oc1ccccc1CNc1ncc(Br)cc1Br`, the max response was 19.8% (active).

With `O=C(Cc1ccc(S(=O)(=O)N2CCCC2)s1)NC1CCCCCC1`, the max response was 0.894%.

As for `COc1ccc(C(=O)Nc2cccc(S(C)(=O)=O)c2)cc1`, the max response is -2.97%.

As to `COC(=O)c1ccc(CN2CCCC(C(=O)Nc3cccc(-n4cnnn4)c3)C2)cc1` (stereo not drawn), the max response is -1.47%.

Take `Cc1ccc(NC(=O)C(=O)NCC2CCN(C(=O)c3cccc([N+](=O)[O-])c3)CC2)cc1`: the max response was 3.94%.

Consider `CCN1C(=O)C(C(=O)NC(C)c2ccccc2)C2CC1(C)Oc1ccccc12` (stereo not drawn), for which the max response is -6.07%.

In the case of `CCCN1C2CCCC1CC(NC(=O)NC13CC4CC(CC(C4)C1)C3)C2` (stereo not drawn), the max response is 0.762%.

For `O=[N+]([O-])c1cc([N+](=O)[O-])c(Oc2cc(F)cc(F)c2F)cc1NN1CCCCC1`, the max response was 0.495%.

Turning to `CCOC(=O)c1sc2nc(SC)nc(-c3ccccc3)c2c1N`, the max response is -2.15%.

Consider `Cc1ccc2sc(N(CCN(C)C)C(=O)/C=C/c3cccs3)nc2c1C`, for which the max response was -8.25%.

For `S=C(Nc1ccc(Cl)cc1Cl)N1CCCC1`, the max response was 60.1% (active).

Take `COc1cccc(C(=O)OCc2cc(=O)oc3c(C)c(C)ccc23)c1OC`: the max response was -3.37%.

Consider `C[C@H](NC(=O)C1CCN(S(=O)(=O)c2ccccc2)CC1)C(=O)NCc1ccccc1`, for which the max response was -2.6%.

Turning to `Cn1c(=O)c2c(nc(NCCNC(=O)c3ccco3)n2Cc2ccccc2F)n(C)c1=O`, the max response is -1.04%.

On to `COc1ccc(C)cc1NC(=O)NCCCCc1ccccc1`, for which the max response is 7.65%.

Take `CN(c1ccccc1)S(=O)(=O)c1ccc(NC(=O)COc2ccccc2)cc1`: the max response is -1.66%.

Take `COc1cc(/C=N/N2CCN(c3ccccc3)CC2)ccc1OC(C)=O`: the max response is 15.1%.

Regarding `Cc1ccc(-c2csc(N(Cc3ccco3)C(=O)c3cccs3)n2)cc1`, the max response is 16.7% (active).

Turning to `Cc1ccnc(NC(=O)c2ccoc2C)c1`, the max response is 35.7% (active).

In the case of `O=C(Cn1ncc2c3ccccc3n(Cc3ccccc3)c2c1=O)NCc1ccccn1`, the max response was -1.24%.

Regarding `O=C(CCN1CCCCC1)N=Nc1c(O)[nH]c2ccccc12`, the max response was 2.5%.

Consider `O=C(Oc1ccc(-c2nc(-c3ccccn3)no2)cc1)c1ccccc1`, for which the max response is 31% (active).

For `Oc1ccc2ccccc2c1N=Nc1nccs1`, the max response was 11.4%.

`CCCn1c(SCC(=O)c2ccc3c(c2)OCCO3)nnc1C(C)C`: the max response is 15.2% (active).

Consider `O=C(N/N=C\C1CC=CCC1)c1ccc(Br)o1` (stereo not drawn), for which the max response was 29.4% (active).

`O=C(C(=O)N1CCc2ccccc2C1)N1CCc2ccccc2C1`: the max response was -2.04%.

On to `CC(C)(C)c1ccc(CCC2OCC(CN3CCOCC3)O2)cc1` (stereo not drawn), for which the max response was 16.4%.

Take `O=C(Nc1ccc2c(c1)OCCO2)c1ccncc1`: the max response is 33.1% (active).

`Cc1cccc(-c2c(NC(=O)c3ccco3)oc3ccc(Cl)cc3c2=O)c1`: the max response is -1.7%.

Regarding `CCCCc1nc(SCC(=O)Nc2nnc(C(C)C)s2)n[nH]1`, the max response was 26.4%.

As for `O=C(NCc1ccco1)c1cc2sccc2n1Cc1ccc(F)cc1`, the max response is 45.3% (active).

Turning to `Clc1ccc(-c2cc(-c3ccccn3)on2)c(Cl)c1`, the max response is 29.5% (active).

`COc1ccc(CN2C(=O)C(C)S/C2=N/N=C/c2ccco2)cc1` (stereo not drawn): the max response is 31.9% (active).

As to `Cn1c(N)c(C(=O)COC(=O)C23CC4CC(CC(C4)C2)C3)c(=O)n(C)c1=O`, the max response was -2.04%.

As for `O=c1c(Cl)c(NCc2ccc(F)cc2Cl)cnn1C12CC3CC(CC(C3)C1)C2`, the max response was -2.73%.

For `COc1ccc(-c2cc(=O)oc3cc(OCC(=O)N[C@@H](Cc4c[nH]c5ccccc45)C(=O)O)ccc23)cc1`, the max response is 0.573%.

Regarding `COc1ccc(NC(=O)C2COc3ccccc3O2)cc1` (stereo not drawn), the max response is 41% (active).

Regarding `Cc1ccccc1C(=O)Nc1ccccc1NC(=O)c1ccccc1C`, the max response is -4.55%.

Consider `COc1ccc(C)cc1NC(=O)Nc1ccccc1SC`, for which the max response was 0.774%.

Consider `Cc1ccc(S(=O)(=O)NCC(=O)N(CC(=O)NC(C)(C)C)Cc2cccs2)cc1`, for which the max response is 0.104%.

With `COc1ccc(CN(C)C(=O)Cc2c[nH]c3ccccc23)c(OC)c1OC`, the max response is -1.59%.

On to `CCOc1cc(NC(=O)c2ccccn2)c(OCC)cc1NC(=O)c1ccc(OC)cc1`, for which the max response was -3.64%.

With `CC(C)Nc1nnc(SCC(=O)/C=C2\N(C)c3ccccc3C2(C)C)s1`, the max response is 5.97%.

For `CCCc1cc(=O)[nH]c(SCC(=O)c2cc(C)n(CCC)c2C)n1`, the max response is 7.55%.

For `c1ccc2sc(N3CCNCC3)nc2c1`, the max response was 11.7%.

For `COc1nc(NC2CCCCC2)nc(N2CCCCCC2)n1`, the max response is 8.36%.

Regarding `CCOc1ncccc1C(=O)OCc1cn2cc(Cl)ccc2n1`, the max response was 9.62%.

Regarding `CCOC(=O)c1cc(Sc2ccccc2N)cc(C(=O)OCC)n1`, the max response was -2.14%.

On to `Cc1cc(NC(=O)c2ccco2)c(=O)n(Cc2c(F)cccc2Cl)c1`, for which the max response was -2.05%.

Take `COc1ccc(/C=C2\SC(=O)N(CCC(=O)NCCCn3ccnc3)C2=O)cc1`: the max response is 18.8% (active).

Turning to `COc1cccc(-c2cccc(NC(=O)C3CCN(C4CCC4)CC3)c2)c1`, the max response is -2.09%.

For `CNC(=O)C(NC(=O)c1ccccc1)=C(C)C`, the max response is 3.38%.

Regarding `CC1CC(C)CN(C(=O)C2CC(=O)N(c3ccc(F)cc3)C2)C1` (stereo not drawn), the max response is -5.15%.

Turning to `O=C1CCCc2nn(-c3ccccc3)nc21`, the max response was 31.9% (active).

For the compound `O=C(C1CCN(Cc2ccc(Cl)cc2)CC1)N1CCN(Cc2ccc3c(c2)OCO3)CC1`, the max response was -1.07%.

For the compound `CCOC(=O)c1cc(S(=O)(=O)NCCc2ccc(OC)c(OC)c2)cn1C`, the max response is -2.67%.

On to `CCOc1cc(C)ccc1OCc1nnc(SCC(=O)Nc2cccc(C(=O)O)c2)n1-c1ccccc1`, for which the max response was 3.69%.

As for `COc1ccc(CCn2c(=N)c(C(=O)NCC3CCCO3)cc3c(=O)n4cccc(C)c4nc32)cc1OC` (stereo not drawn), the max response was -4.64%.

In the case of `O=C1C(=O)N(CC2COc3ccccc3O2)c2ccccc21` (stereo not drawn), the max response is -1.34%.

As to `CCc1cc(=O)oc2c(C)c(OCC(=O)NCCN3CCOCC3)ccc12`, the max response was 1.6%.

Regarding `Cc1nc2ccc(NC(=S)N3CCC(C)CC3)cc2nc1C`, the max response is 29.7% (active).

In the case of `N#CC(C#N)=CN=c1ccn(Cc2ccc(Cl)cc2Cl)cc1`, the max response was -0.809%.

Turning to `CNC(=O)c1ccc(NC(=O)c2cccc(C(F)(F)F)c2)cc1`, the max response is 8.58%.

Take `COc1ccc(CNC(=O)CN(C(=O)c2csnn2)c2cnc3ccccc3c2)cc1`: the max response was -1.99%.

Consider `CCOc1ccc(/C=N/OCC(=O)NCc2cccs2)cc1`, for which the max response is -5.69%.

For `O=C(Cn1c(=O)sc2ccccc21)Nc1ccc2c(c1)OCCO2`, the max response is -0.826%.

On to `COc1ccc(NC2=CC(=S)NC(C)(C)C2)cc1`, for which the max response is -1.18%.

As to `COCC(C)NC(=O)c1ccc(-n2nc(C(F)(F)F)cc2-c2cccs2)cc1` (stereo not drawn), the max response was 1.01%.

`Cc1ccc(NC(=O)c2oc(=O)c3ccccc3c2-c2ccccc2)c(C)c1`: the max response was -5.99%.

For the compound `COCCn1c(SCC(=O)Nc2cc(OC)ccc2OC)nc2c(c1=O)SC(C)C2` (stereo not drawn), the max response was -1.66%.

Regarding `O=C(/C=C/c1ccc(F)cc1)NCCNC(=O)/C=C/c1ccc(F)cc1`, the max response was -1.57%.

Regarding `COc1ccc(C(=O)NC(=S)N2CCNC(=O)C2CC(=O)OC(C)C)cc1` (stereo not drawn), the max response is 0.131%.

For `CSCC[C@H](NC(=O)N1CCn2c1nc1ccccc12)C(=O)NCc1ccc2c(c1)OCO2`, the max response is 0.519%.

In the case of `Cc1ccc(S(=O)(=O)c2nc(-c3cccs3)oc2NCc2cccnc2)cc1`, the max response was 7.52%.

For `CCN(CC(=O)NCC(=O)Nc1cccc(C)c1C)Cc1ccccc1`, the max response is -0.652%.

The values are drawn from PubChem BioAssay AID2314 (National Center for Advancing Translational Sciences (NCATS), 2010).
